The record followed here is PubChem BioAssay (EPA / NIEHS).

The nature of assay [1]: ATG_CRE_CIS: Attagene CIS-FACTORIAL HepG2 Assay for human cAMP Responsive Element (CRE) binding protein 3 (AID 2282926). The following applies: HepG2 CRE cis-reporter, Attagene multiplexed mRNA; actives raise or lower the signal. An outline of the steps:
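Transfected HepG2 were treated for 24 hours, then RNA was extracted and reporter cDNA amplified with sequence-specific primers. Labelled fragments were separated by capillary electrophoresis, and the CRE signal was fitted bidirectionally with DMSO as baseline.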

In assay [2] the target is CCAAT/enhancer-binding protein beta (Homo sapiens) (UniProt P17676). Put plainly: ATG_C_EBP_CIS: Attagene CIS-FACTORIAL HepG2 Assay for human CCAAT/Enhancer Binding Protein (C/EBP) beta (AID 2282927). The note with it: HepG2 Attagene cis-factorial transcription factor reporter; actives raise or lower the signal. An outline of the steps:
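Following a 24 h incubation with test chemical, transfected HepG2 cells yielded RNA whose reporter transcripts were quantified by RT-PCR and fluorescent capillary electrophoresis, with DMSO serving as baseline for bidirectional fitting.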

Assay [3] can be described thus: ATG_CMV_CIS: Attagene CIS-FACTORIAL HepG2 Assay for human CMV (Internal Marker) (AID 2282928).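 Note: endpoint acts as a background internal control marker rather than a target.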 The following applies: HepG2 CMV promoter reporter, transcription factor profiling; actives raise or lower the signal. An outline of the steps: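 After transient transfection of HepG2 with reporter transcription units driven by cis-regulatory promoters, cells receive test chemical for 24 h. Labeled reporter amplicons, digested with HpaI, are sized and quantified by capillary electrophoresis against DMSO.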

Assay [4] is described as follows: ATG_DR4_LXR_CIS: Attagene CIS-FACTORIAL HepG2 Assay for human Liver X Receptor (LXR), DR4 submotif (AID 2282929). The note with it: HepG2 Attagene DR4 cis-reporter, mRNA transcription; actives raise or lower the signal. In outline:
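Measures endogenous transcription factor activity via a DR4-driven reporter transcript in human HepG2 cells. Compounds incubated 24 h; mRNA quantified by RT-PCR and capillary electrophoresis, analysed as gain or loss of signal versus DMSO.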

The target of assay [5] is Aryl hydrocarbon receptor (Homo sapiens) (UniProt P35869). Briefly: ATG_Ahr_CIS: Attagene CIS-FACTORIAL HepG2 Assay for human Aryl Hydrocarbon Receptor (Ahr) (AID 2282930). The note with it: HepG2 AhR cis-factorial reporter transcription; actives raise or lower the signal. In outline: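 Values derive from bidirectional fitting against DMSO negative control. Underlying signal: cis-element reporter mRNA in transiently transfected HepG2, harvested 24 h post-dose and measured by RT-PCR plus capillary electrophoresis.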
Sequence of Aryl hydrocarbon receptor (Homo sapiens) (P35869 whole entry, looked up): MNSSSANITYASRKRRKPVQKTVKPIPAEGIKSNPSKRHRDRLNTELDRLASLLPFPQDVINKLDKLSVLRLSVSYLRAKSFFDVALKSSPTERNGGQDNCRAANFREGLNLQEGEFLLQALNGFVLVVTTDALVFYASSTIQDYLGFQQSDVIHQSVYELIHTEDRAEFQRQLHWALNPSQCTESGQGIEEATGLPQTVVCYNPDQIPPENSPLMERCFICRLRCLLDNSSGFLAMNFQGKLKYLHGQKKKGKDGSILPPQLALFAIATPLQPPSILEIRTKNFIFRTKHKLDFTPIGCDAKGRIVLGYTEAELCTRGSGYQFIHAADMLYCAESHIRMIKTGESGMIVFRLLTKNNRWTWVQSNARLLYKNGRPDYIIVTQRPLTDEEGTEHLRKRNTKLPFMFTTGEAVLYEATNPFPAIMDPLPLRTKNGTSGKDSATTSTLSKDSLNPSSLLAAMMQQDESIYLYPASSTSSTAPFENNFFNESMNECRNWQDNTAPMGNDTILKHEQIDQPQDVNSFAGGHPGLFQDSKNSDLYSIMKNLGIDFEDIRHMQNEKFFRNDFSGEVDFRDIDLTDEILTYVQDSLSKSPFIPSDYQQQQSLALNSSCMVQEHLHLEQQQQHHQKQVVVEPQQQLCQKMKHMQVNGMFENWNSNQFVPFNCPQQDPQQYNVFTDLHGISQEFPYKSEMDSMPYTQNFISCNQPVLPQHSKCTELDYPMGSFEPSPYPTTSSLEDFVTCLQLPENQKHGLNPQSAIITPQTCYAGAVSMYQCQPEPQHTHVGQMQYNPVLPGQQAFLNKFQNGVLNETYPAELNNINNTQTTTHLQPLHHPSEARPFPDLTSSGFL

Assay [6] is described as follows: ATG_AP_1_CIS: Attagene CIS-FACTORIAL HepG2 Assay for human Activator Protein 1 (AP-1) (AID 2282931). The following applies: HepG2 Attagene cis-factorial AP-1 reporter mRNA; actives raise or lower the signal. In outline:
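Bidirectional concentration-response fitting against DMSO controls. Underlying signal: reporter mRNA from cis-promoter constructs in transiently transfected HepG2, measured after 24 h by RT-PCR and capillary electrophoresis.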

Assay [7] can be described thus: ATG_AP_2_CIS: Attagene CIS-FACTORIAL HepG2 Assay for human Activator Protein 2 (AP-2) (AID 2282932). The note with it: HepG2 AP-2 cis-reporter, Attagene transcription factor profiling; actives raise or lower the signal. In outline:
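HepG2 cells were transiently transfected with multiple cis-promoter reporter transcription units and dosed for 24 h. Reporter mRNA was measured by RT-PCR with capillary electrophoresis fluorescence; bidirectional fits relative to DMSO baseline.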

The nature of assay [8]: ATG_BRE_CIS: Attagene CIS-FACTORIAL HepG2 Assay for human Bone Morphogenetic Protein (BMP) Response Element (BRE) (AID 2282933). The following applies: HepG2 BMP response element reporter, Attagene transcription factor profiling; actives raise or lower the signal. An outline of the steps:
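After a 24 h chemical treatment, transiently transfected HepG2 cells were lysed for RNA; reporter transcripts were quantified by fluorescent RT-PCR and capillary electrophoresis, normalised to DMSO.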

Assay [9] addresses Retinoic acid receptor alpha (Homo sapiens) (UniProt P10276). Put plainly: ATG_DR5_RAR_CIS: Attagene CIS-FACTORIAL HepG2 Assay for human Retinoic Acid Receptor Alpha (RARE), DR5 submotif (AID 2282934). The following applies: HepG2 Attagene cis-factorial RARE DR5 reporter, mRNA; actives raise or lower the signal. In outline:
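Endpoint fitted in both directions relative to DMSO as negative control. It reflects DR5 cis-element reporter mRNA induction in transiently transfected HepG2 cells, measured 24 h after dosing through RT-PCR and fluorescent capillary electrophoresis.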

In assay [10] the target is Transcription factor E2F1 (Homo sapiens) (UniProt Q01094). Put plainly: ATG_E2F_CIS: Attagene CIS-FACTORIAL HepG2 Assay for human E2F Transcription Factor 1 (AID 2282935). The following applies: HepG2 Attagene cis-reporter, E2F reporter RNA transcripts; actives raise or lower the signal. In outline:
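HepG2 cells transiently transfected with multiplexed cis-element reporter units, dosed for 24 h. Reporter mRNA measured by RT-PCR, 6-FAM primer-extension labeling, HpaI digestion and capillary electrophoresis; bidirectional fit versus DMSO baseline.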

A short description of assay [11]: ATG_M_61_CIS: Attagene CIS-FACTORIAL HepG2 Assay for M61 Transcription Factor (Internal Marker) (AID 2282937). The following applies: HepG2 Attagene CIS-FACTORIAL M61 internal marker reporter; actives raise or lower the signal. An outline of the steps:
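Fluorescence from labelled cDNA fragments, separated by capillary electrophoresis, quantifies reporter induction. HepG2 cells bearing transiently transfected cis-promoter MRTUs were incubated with test chemical for 24 h; DMSO defined baseline for gain/loss fitting.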

The nature of assay [12]: ATG_EGR_CIS: Attagene CIS-FACTORIAL HepG2 Assay for human Early Growth Response 1 (EGR1) (AID 2282938). The note with it: HepG2 Attagene CIS-FACTORIAL EGR reporter mRNA; actives raise or lower the signal. An outline of the steps: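 Cell-based multiplex transcription assay: HepG2 carrying transfected cis-element reporter units, 24 h chemical treatment. Fluorescence from capillary electrophoresis of RT-PCR products gives mRNA levels; fitting is bidirectional relative to DMSO.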

A short description of assay [13]: ATG_M_19_CIS: Attagene CIS-FACTORIAL HepG2 Assay for M19 Transcription Factor (Internal Marker) (AID 2282939). The following applies: HepG2 Attagene CIS-FACTORIAL M19 internal marker reporter; actives raise or lower the signal. In outline:
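In this multiplexed cell assay, transiently transfected HepG2 reporter units report endogenous transcription-factor activity; after 24 hours of treatment, labelled reporter cDNA fragments are quantified by capillary electrophoresis and fitted bidirectionally against DMSO.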

The nature of assay [14]: ATG_Ets_CIS: Attagene CIS-FACTORIAL HepG2 Assay for human Erythroblast Transformation Specific (ETS) (AID 2282941). The following applies: HepG2 ETS cis-reporter transcription, actives raise or lower the signal. In outline: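 Human HepG2 hepatoma cells were transiently transfected with promoter-driven reporter constructs and treated for 24 hours. Reporter transcripts were quantified by RT-PCR with fluorescent primer extension; bidirectional curve fitting used DMSO as reference.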

Assay [15] has as its target Hepatocyte nuclear factor 3-beta (Homo sapiens) (UniProt Q9Y261). Put plainly: ATG_FoxA2_CIS: Attagene CIS-FACTORIAL HepG2 Assay for human Forkhead box A2 (FOXA2) (AID 2282942). The following applies: HepG2 cis-reporter transcription factor activity, 24 h; actives raise or lower the signal. An outline of the steps: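 In transiently transfected human HepG2 cells, promoter-driven reporter mRNA levels after 24 h chemical exposure are determined via RT-PCR with capillary electrophoresis. DMSO serves as baseline for bidirectional fitting.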

Assay [16] in a line: ATG_FoxO_CIS: Attagene CIS-FACTORIAL HepG2 Assay for human Forkhead box O (FoxO) (AID 2282943). The following applies: HepG2 Attagene cis-reporter, FoxO element, mRNA; actives raise or lower the signal. In outline: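 Values reflect reporter mRNA induction or loss in HepG2 cells 24 h post-dosing, fitted bidirectionally with DMSO as negative control and baseline. Detection used RT-PCR and fluorescence capillary electrophoresis.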

Assay [17] can be described thus: ATG_GATA_CIS: Attagene CIS-FACTORIAL HepG2 Assay for human GATA Binding Protein (AID 2282944). The note with it: HepG2 GATA cis-element reporter, Attagene multiplex mRNA; actives raise or lower the signal. An outline of the steps:
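Measures endogenous transcription factor-driven reporter mRNA in HepG2 cells transiently carrying cis-regulated constructs. 24 h dosing; RNA via oligo(dT) reverse transcription, PCR, HpaI digestion, capillary electrophoresis; fitted relative to DMSO.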

Assay [18] in a line: ATG_GLI_CIS: Attagene CIS-FACTORIAL HepG2 Assay for human Zinc Finger Protein GLI1 (AID 2282945). The note with it: HepG2, Attagene cis-factorial reporter mRNA, GLI element; actives raise or lower the signal. An outline of the steps:
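HepG2 cells transiently transfected with cis-promoter multiplexed reporter units report endogenous transcription factor activity. After 24 h chemical exposure, reporter mRNA was quantified by RT-PCR, 6-FAM labelling, HpaI digestion and capillary electrophoresis, with bidirectional fitting against DMSO.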

A short description of assay [19]: ATG_E_Box_CIS: Attagene CIS-FACTORIAL HepG2 Assay for human Enhancer Box (E-box) (AID 2282936). The note with it: HepG2 E-box cis-reporter transcription, actives raise or lower the signal. In outline:
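HepG2 cells transiently transfected with multiplexed cis-element reporter units sensing endogenous transcription factor activity; 24 h compound exposure. Reporter mRNA measured by RT-PCR, 6-FAM primer extension, HpaI digestion and capillary electrophoresis; bidirectional fit versus DMSO.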

Assay [20] concerns the target Bile acid receptor (Homo sapiens) (UniProt Q96RI1). Put plainly: ATG_IR1_CIS: Attagene CIS-FACTORIAL HepG2 Assay for human Nuclear Receptor Subfamily 1 Group H Member 4 (NR1H4), IR1 submotif (AID 2282946). The following applies: IR1 reporter transcription, actives raise or lower the signal. In outline: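 Transient MRTU transfection, HepG2; 24 h dosing; RNA → RT-PCR → 6-FAM primer extension → HpaI digest → capillary electrophoresis fluorescence. Gain/loss of signal fitted relative to DMSO.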

Each structure is given as a SMILES string. Calls of active or inactive are those of the source. Rule for the calls: active = hit-call score of the fitted dose curve at least 0.9, where 1 is the maximum; inactive = score below 0.9.

Sequence of CCAAT/enhancer-binding protein beta (Homo sapiens) (P17676 whole entry, looked up): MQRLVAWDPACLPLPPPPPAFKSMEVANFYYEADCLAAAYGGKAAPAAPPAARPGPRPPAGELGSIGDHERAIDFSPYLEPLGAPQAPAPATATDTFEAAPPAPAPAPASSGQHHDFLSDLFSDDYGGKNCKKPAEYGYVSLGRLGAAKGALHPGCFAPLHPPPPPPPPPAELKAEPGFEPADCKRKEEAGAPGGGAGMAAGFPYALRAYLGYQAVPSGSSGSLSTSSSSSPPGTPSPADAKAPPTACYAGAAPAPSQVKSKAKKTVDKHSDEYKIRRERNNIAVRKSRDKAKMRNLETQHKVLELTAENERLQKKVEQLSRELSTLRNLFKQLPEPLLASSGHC
Sequence of Retinoic acid receptor alpha (Homo sapiens) (P10276 whole entry, looked up): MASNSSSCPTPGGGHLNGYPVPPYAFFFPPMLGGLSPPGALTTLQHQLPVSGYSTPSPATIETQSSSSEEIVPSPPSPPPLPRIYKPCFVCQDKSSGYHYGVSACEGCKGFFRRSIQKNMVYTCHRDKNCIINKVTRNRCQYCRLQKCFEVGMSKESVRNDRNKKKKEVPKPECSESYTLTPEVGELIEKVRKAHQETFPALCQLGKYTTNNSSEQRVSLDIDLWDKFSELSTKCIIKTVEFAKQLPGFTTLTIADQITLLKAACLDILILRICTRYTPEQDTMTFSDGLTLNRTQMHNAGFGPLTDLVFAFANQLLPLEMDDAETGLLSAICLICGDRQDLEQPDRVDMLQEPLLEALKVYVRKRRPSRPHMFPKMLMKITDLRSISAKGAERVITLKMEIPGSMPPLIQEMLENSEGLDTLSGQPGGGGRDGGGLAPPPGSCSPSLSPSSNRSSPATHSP
Sequence of Transcription factor E2F1 (Homo sapiens) (Q01094 whole entry, looked up): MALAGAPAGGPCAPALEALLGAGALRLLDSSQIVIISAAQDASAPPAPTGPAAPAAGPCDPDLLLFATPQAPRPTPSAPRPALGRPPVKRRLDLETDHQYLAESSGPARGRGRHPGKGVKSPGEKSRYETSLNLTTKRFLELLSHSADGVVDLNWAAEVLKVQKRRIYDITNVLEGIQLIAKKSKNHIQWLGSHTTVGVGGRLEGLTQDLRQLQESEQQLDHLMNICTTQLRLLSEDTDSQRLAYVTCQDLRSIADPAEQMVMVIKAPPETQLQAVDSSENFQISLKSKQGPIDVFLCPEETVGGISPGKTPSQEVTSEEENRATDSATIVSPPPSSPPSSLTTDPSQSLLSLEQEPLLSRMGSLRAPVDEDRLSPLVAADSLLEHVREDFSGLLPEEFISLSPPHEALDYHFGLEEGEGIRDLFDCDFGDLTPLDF
Sequence of Hepatocyte nuclear factor 3-beta (Homo sapiens) (Q9Y261 whole entry, looked up): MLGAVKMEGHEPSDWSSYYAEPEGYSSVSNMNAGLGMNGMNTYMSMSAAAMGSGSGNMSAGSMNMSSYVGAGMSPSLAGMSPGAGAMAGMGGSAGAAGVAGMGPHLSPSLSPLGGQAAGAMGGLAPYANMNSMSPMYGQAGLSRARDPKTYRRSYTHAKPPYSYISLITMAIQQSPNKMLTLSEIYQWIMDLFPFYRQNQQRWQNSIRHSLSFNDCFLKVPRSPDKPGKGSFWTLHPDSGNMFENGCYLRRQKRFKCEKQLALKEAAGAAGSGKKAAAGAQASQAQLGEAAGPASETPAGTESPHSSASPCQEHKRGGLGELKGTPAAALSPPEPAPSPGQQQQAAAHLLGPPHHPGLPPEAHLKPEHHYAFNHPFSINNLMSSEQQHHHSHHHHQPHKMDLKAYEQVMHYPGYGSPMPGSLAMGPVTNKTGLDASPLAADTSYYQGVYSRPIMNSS
Sequence of Bile acid receptor (Homo sapiens) (Q96RI1 whole entry, looked up): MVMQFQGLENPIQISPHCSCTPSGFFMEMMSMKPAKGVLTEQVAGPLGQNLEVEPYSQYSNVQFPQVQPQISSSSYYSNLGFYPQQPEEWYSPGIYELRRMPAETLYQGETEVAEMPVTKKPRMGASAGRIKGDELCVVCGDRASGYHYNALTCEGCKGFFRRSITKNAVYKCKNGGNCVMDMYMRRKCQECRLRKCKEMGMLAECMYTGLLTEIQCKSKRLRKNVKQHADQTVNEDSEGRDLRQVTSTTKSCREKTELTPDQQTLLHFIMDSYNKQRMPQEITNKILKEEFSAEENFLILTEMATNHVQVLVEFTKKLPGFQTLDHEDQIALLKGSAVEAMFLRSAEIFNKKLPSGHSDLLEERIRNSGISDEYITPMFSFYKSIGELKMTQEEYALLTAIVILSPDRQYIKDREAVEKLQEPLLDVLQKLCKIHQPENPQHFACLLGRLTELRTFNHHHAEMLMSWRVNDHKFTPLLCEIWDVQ

As for `CCc1cnc(C2=NC(C)(C(C)C)C(=O)N2)c(C(=O)O)c1` (centres undefined), the result in [1], in assay [2], in [3], in [4], in assay [5] and in assay [6] was inactive. Moreover, the compound was classed as inactive in assay [7], in assay [8], in [9], in [10], in [11] and in [12]. The call in [13], in assay [14], in [15], in [16], in assay [17] and in assay [18] was inactive.

As for `CCCSP(=O)(OCC)Oc1ccc(Br)cc1Cl` (centres undefined), the AC50 in assay [1] was 2.33 µM (active); in assay [2] it was 1.81 µM (active); in assay [3], 3.92 µM (active). Also, the compound was called inactive in assay [4], in assay [5], in assay [6], in [7], in assay [8] and in assay [9]. Also, the outcome in assay [10], in assay [19], in assay [11], in assay [12], in assay [13] and in assay [14] was inactive. Moreover, the outcome in [15], in assay [16], in [18] and in assay [20] was inactive.

As to `CCc1cccc(C)c1N(C(=O)CCl)C(C)COC` (centres undefined), the compound was classed as inactive in [1], in assay [2], in assay [3], in assay [5], in assay [7] and in [8]. The call in [9], in assay [10], in assay [19], in [11], in [12] and in assay [13] was inactive. Further, the outcome in [14], in [15], in [16], in assay [17] and in assay [18] was inactive. For the same compound, the AC50 was 32.1 µM (active) in assay [4] and 9.57 µM (active) in assay [6].

On to `O=C(O)c1cc(Oc2ccc(C(F)(F)F)cc2Cl)ccc1[N+](=O)[O-]`, for which the outcome in [1], in assay [2], in assay [3], in [4], in assay [5] and in assay [6] was inactive. Besides, the outcome in assay [7], in [8], in [9], in assay [10], in assay [19] and in assay [11] was inactive. Moreover, the call in assay [12], in assay [13], in assay [14], in assay [15], in [16] and in assay [18] was inactive.

For `CCOC(=O)COc1cc(-c2nn(C)c(OC(F)F)c2Cl)c(F)cc1Cl`, the result in assay [1], in assay [2], in assay [3], in assay [4], in assay [5] and in assay [6] was inactive. The call in assay [7], in assay [8], in assay [9], in assay [10], in assay [11] and in assay [12] was inactive. The compound was called inactive in assay [13], in assay [14], in assay [15], in assay [16], in assay [17] and in assay [18].

Turning to `COc1ccc(C(=CC(=O)N2CCOCC2)c2ccc(Cl)cc2)cc1OC`, the AC50 in [1] is 10.9 µM (active); in assay [2] it was 5.02 µM (active); in [3], 2.48 µM (active); in [8] it was 11.9 µM (active); in assay [12] it was 28.4 µM (active); in [14], 23.2 µM (active). Besides, the call in [4], in [5], in [6], in [7], in assay [9] and in assay [10] was inactive. The result in assay [19], in assay [11], in [13], in assay [15], in assay [16] and in assay [18] was inactive. The outcome in [20] was inactive.

For `CCCOc1nn(C(=O)NS(=O)(=O)c2ccccc2C(=O)OC)c(=O)n1C`, the compound was classed as inactive in [1], in [2], in assay [3], in [4], in assay [5] and in assay [6]. The call in [7], in [8], in [9], in assay [10], in assay [19] and in assay [11] was inactive. Also, the call in assay [12], in assay [13], in assay [14], in [15], in assay [16] and in assay [18] was inactive.

As a reminder, the AC50 is the midpoint of the concentration-response curve, whichever way the signal moves.
